Shiga toxin inh: inhibitors of Shiga toxin in Vero cells. Vero cells, Shiga toxin protein synthesis inhibition reporter. inhibition, % at 38.7 µM. 290,000 tested, 9.2% active. AID 2315; in the data active = inhibition mostly above about 28%, no sharp cut-off; inactive = mostly below about 43%; also: 0% is about no effect
Pf growth 48h: inhibits P. falciparum growth in the first generation, 48 h. AID 504832. P. falciparum luciferase growth in erythrocytes, 48 h. 310,000 tested, 5.9% active. Potency, µM (highest dose often 28.7 µM), for inactives: top-dose activity change, negative = inhibition, hits mostly inhibitors; also: potency is read from the fitted curve at half-maximal effect; % is scaled to controls: 0 for no effect and ±100 for the full control effect
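Firefly luciferase activity from engineered P. falciparum reports growth; inhibitors lower the luminescent signal. Cultures contained 2% hematocrit erythrocytes at 0.1% final parasitemia.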
HCMV inh: inhibitors of human cytomegalovirus; activity change, negative = inhibition, % at 57.5 µM; HFF cells, HCMV-luciferase reporter, 72 h; hits give low values; 410,000 tested, 4.5% active; in the data active = activity change below about -60%; inconclusive = no clear call, values can overlap the other calls; inactive = above about -39%; also: % is scaled to controls: 0 for no effect and ±100 for the full control effect
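Cell-based, HFFs, 1000 cells/well, 16 h 37C; cpds in DMSO + HCMV-luc, MOI 1 PFU/cell; 72 h 37C; OneGlo luminescence after 5 min RT; norm. to buffer vs Salinomycin 10uM.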
Pf growth 96h: P. falciparum growth inhibition at 96 hours; P. falciparum luciferase reporter growth, 96 h; Potency, µM (doses to about 28.7 µM), for the others: at the top dose activity change, negative = inhibition, usual class: inhibitors; 320,000 tested, 6.9% active; AID 504834; also: potency is read from the fitted curve at half-maximal effect; % is scaled to controls: 0 for no effect and ±100 for the full control effect
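P. falciparum expressing integrated firefly luciferase grown in erythrocytes (2% hematocrit, 0.05% parasitemia final) with compounds for 96 hours at 37 C, 5% CO2. Growth inhibition read as loss of luminescence after adding luciferase detection reagent.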
Cycloheximide cs: affects cycloheximide protein synthesis inhibition readout, counter-screen; cell reporter, cycloheximide protein synthesis inhibition counterscreen; max response, %; 300,000 tested, 12% active; AID 2314; in the data active = max response mostly above about 13%, no sharp cut-off; inactive = mostly below about 14%; also: read at 38.3 µM for the half of the compounds with a filed dose; 0% is about no effect
HCV inh: HCV inhibition. AID 651820. Potency, µM (series often up to 41.8 µM), without a hit: at the highest dose activity change, negative = inhibition, hits mostly inhibitors. 340,000 tested, 3.4% active. Huh7.5.1 HCVcc-Cre infection, luciferase reporter, 44 h; also: potency is read from the fitted curve at half-maximal effect; % is scaled to controls: 0 for no effect and ±100 for the full control effect
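Whole-lifecycle infectious HCVcc-Cre system; cells 1,000/well, compound then virus (~0.5 moi) added 4 h after plating, 44 h culture. Luciferase read 15 sec following 15 min substrate incubation, room temp.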
The depositor's hits bear a star; ? = inconclusive; . = no result shown; [ ] = another dose, or the depositor's remark. An excerpt weighted towards active compounds, which were near 21% of everything screened. Unless noted, calls follow the shape of the dose curve; as a rule, active = well fitted inhibition curve with a large enough effect; inconclusive = small, poorly fitted or top-dose-only effect, or another doubt; inactive = no such curve, though single readings can be large or run the other way.

SMILES | Shiga toxin inh | Pf growth 48h | HCMV inh | Pf growth 96h | Cycloheximide cs | HCV inh
O=C(Cn1nnc(-c2ccccc2Cl)n1)Nc1cccc(S(=O)(=O)N2CCCC2)c1 | . | . | -25 | . | . | ?
Cc1noc(COc2ccc(OCc3nc(C)no3)cc2)n1 | 21 | 24% | 8 | 0% | 10 | -3%
COc1ccccc1C(=O)Nc1ccc(S(=O)(=O)Nc2ncccn2)cc1 | . | . | 7 | . | . | .
Cc1cccc(COc2ncnc3nc[nH]c23)c1 | 35* | 9% | 4 | -20% | 15 | 4µM*
O=C(Nc1sc2c(c1C(=O)Nc1ccccc1Cl)CCCC2)c1ccccc1F | . | . | 13 | . | . | .
CCOC(=O)c1c(NC(=O)CSc2nnnn2-c2ccccc2OCC)sc2c1CC(C)(C)NC2(C)C | . | 10µM* | -30 | 8.3µM* | . | ?
COc1cc(CNC(=O)c2ccccc2NC(=O)C2=C(C)OCCS2)cc(OC)c1OC | 13 | 13µM* | 13 | ? | 2 | ?
O=C(C1=C(O)C(=O)N(CCN2CCOCC2)C1c1ccccc1)c1cccs1 (configuration not stated) | . | . | -23 | . | . | 0%
Cc1c(O)c2c3c(cccc3c1O)C(=O)N(c1ccccc1)C2=O | -6 | ? | ? | 10µM* | -3 | ?
Cc1ccc(NC(=O)c2ccc(OCc3c(C)noc3C)cc2)nc1 | . | -24% | ? | ? | . | 11µM*
COc1ccc(-c2nc3cccc(C)n3c2NCc2ccco2)cc1OC | -4 | 10% | -6 | 10% | 16* | ?
Oc1ccc2ccccc2c1N=Nc1ccccc1F | 21 | -21% | 0 | ? | 4 | ?
COc1ccc(-c2cc(C(F)(F)F)n3nc(C(=O)Nc4cc(C(F)(F)F)ccc4Cl)cc3n2)cc1OC | . | . | 28 | . | . | .
CCCNc1nc(N2CCCC2)nc(N2CCCC2)n1 | 12 | ? | 81 | ? | -1 | 11µM*
Cc1[nH]c2ccccc2c1C(=O)C(=O)NC1CC(=O)N(c2ccccc2)C1 (configuration not stated) | . | . | -18 | . | . | .
C[C@H](O)[C@@H]1C(=O)N2CCc3ccc(-c4ccccc4)cc3[C@@H]2C[C@@H]1N(C)C(=O)c1ccco1 | . | . | 9 | . | . | .
O=C(Nc1ncccc1O)c1ccc(Oc2ccccc2)cc1 | 71* | -27% | 54 | -24% | 52* | 5%
COc1ccc(N(C(=O)c2ccco2)C(C(=O)NC2CCCC2)c2cccs2)cc1 (configuration not stated) | 18 | -27% | -69* | -13% | 6 | -25%
COc1ccc(/C=N/Nc2cc(C)nc3ccc(OC)cc23)c(OC)c1 | 14 | ? | -105* | ? | -1 | 10µM*
CCn1cc(C(=O)NCc2ccco2)c(=O)c2cc(S(=O)(=O)N3CCCCCC3)ccc21 | -5 | ? | -5 | 26% | -1 | -14%
Cc1ccc(C(=O)Nc2ccc3c(c2)OCO3)cc1 | 56 | . | 30 | -96% | 25* | ?
CCOC(=O)c1sc2ccccc2c1OC(=O)c1ccc(C)cc1 | -5 | 13% | . | 0% | 5 | 14%
O=C(c1ccc(CSc2ccccc2)cc1)N1CCN(c2ccccc2)CC1 | -1 | -12%[5.75 µM] | 18 | 7% | -2 | -2%
COc1ccc(NC(=O)Nc2ccc3[nH]ccc3c2)cc1 | . | . | 52 | . | . | 6%
Cc1ccc(S(=O)(=O)Oc2ccc(N3C(=O)C4C5CCC(C5)C4C3=O)cc2)cc1 (configuration not stated) | 12 | ? | -25 | 27% | 18 | ?
Cc1noc(C)c1COc1ccccc1C(=O)NCCc1ccccc1 | . | ? | -16 | ? | . | 3.2µM*
CN1C(=O)C(C)(C)c2cc(S(=O)(=O)N3CCN(c4cccc(Cl)c4)CC3)ccc21 | 2 | ? | 5 | 6% | 8 | 4%
COc1ccccc1/C=C(\NC(=O)c1ccccc1)C(=O)NCc1ccco1 | -3 | 6% | 1 | 0% | -1 | 15%
COc1cc2c(cc1OC)C(C)N(C(=O)c1ccc(Cl)c(S(=O)(=O)N3CCCCC3)c1)CC2 (configuration not stated) | 22 | ? | -64* | ? | -2 | 8.9µM*
